The panel holds about 83,000 compounds, 20% with a hit somewhere; the sample as a whole holds those more often.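 96-well plates, one dose, 48 hours. Percent growth reported; active if below 10.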 A number with no mark means an inactive call. Calls of active or inactive are those of the source.
Each molecule was assayed on SN12C renal (assay: NCI-60 one-dose screen, 48 h (100 = growth as untreated, 0 = no growth, -100 = all killed)). Details: 10 µM unless noted.

SMILES	growth
CNc1cc(C(=O)O)nc(NC)n1	95.1%
Brc1ccc2c(c1)CN(C1CCCCC1)CO2	113%
CCN=C1C=CC(=C(c2ccc(N(CC)CC)cc2)c2ccc(N(CC)CC)cc2)c2ccccc21	-34.2% (active)
O=C(CSc1nc2ccc([N+](=O)[O-])cc2[nH]1)Nc1ccc(F)c(Cl)c1	3.12% (active)
COc1ccc(-c2ccc(NNC(=O)c3ccc(F)cc3)nn2)cc1OC	57.1%
CCOC(CNC(=O)c1cccc([N+](=O)[O-])c1)OCC	92.7%
CN(C)C(=S)Sc1ccc([N+](=O)[O-])cc1[N+](=O)[O-]	41.8%
CCN(CC)CC(C)Nc1ccc(C)c2sc3ccccc3c(=O)c12 (stereo not drawn)	49.6%
CN(C)Cc1ccc[nH]1	70.4%
CNC(=O)c1cc(Oc2cccc3nc(NC(=O)Nc4cc(C(F)(F)F)cc(C(F)(F)F)c4)ccc23)ccn1	12.1%
CC1=CC[C@@H]2C(C)(C)[C@@H](O)CC[C@@]2(C)[C@@H]1COc1ccc2ccc(=O)oc2c1	32.5%
CC(=O)CC(=O)SC1=NCCS1	108%
CSc1cccc([N+](=O)[O-])c1	86.2%
O=C1/C(=C\c2cccn2Cc2ccccc2)c2ccccc2N1c1c(Cl)cccc1Cl	87.3%
COc1ncnc2c(-c3ccccc3)cn(COCc3ccccc3)c12	66.6%
C=C(C)[C@@H]1CC[C@]2(C(=O)NCCCN)CC[C@]3(C)[C@H](CC[C@@H]4[C@@]5(C)CC[C@H](O)C(C)(C)[C@@H]5CC[C@]43C)[C@@H]12	-34.7% [100 µM] (active)
COc1ccc(/C=C/C=C\C(=O)c2ccc(-n3ccnc3)cc2)cc1	90.7%
Cc1ccccc1-n1nnc(C(=O)Nc2nc3ccc(F)cc3s2)c1C	68.6%
O=C(N/N=C/c1ccc([N+](=O)[O-])cc1)c1ccc(Br)o1	102%

SMILES	growth
Cc1nc(-c2ccccc2)sc1CC#N	103%
O=S(=O)(/N=c1/n(-c2ccccc2)nc2n1CCN2C1=NCCN1)c1ccc(-c2ccccc2)cc1	93.6%
Nc1ccc2c(c1)Cc1cc(NC(=O)C(F)(F)F)ccc1-2	97.6%
O=C(Nc1ccc(C(=O)/C=C/c2ccc(N3CCOCC3)cc2)cc1)Nc1ccc([N+](=O)[O-])cc1	97%
C=CCc1nc2ccccc2s1	110%
O=C(Nc1cc(F)cc2cccnc12)c1cnc(N2CCNCC2)cn1	75%
C[n+]1c2ccccc2nc2c(N)cc(N)cc21	5.51% (active)
CCOC(=O)CCC[P+](c1ccccc1)(c1ccccc1)c1ccccc1	82%
COc1ccc2nc3ccccc3c(NCCNCCO)c2c1	1.83% (active)
c1nc(N2CCOCC2)c2[nH]ccc2n1	104%
Oc1c(CNCCNCc2cc(Cl)cc(Cc3ccccc3)c2O)cc(Cl)cc1Cc1ccccc1	19.1%
COc1cc(Cl)cc(-c2nn(C(=O)NS(=O)(=O)c3ccccc3)cc2-c2ccncc2)c1	94.5%
COc1cccc(-c2[nH]c(=S)ncc2C(=O)c2ccccc2)c1	94.4%
CC(C)(C)c1cc(C(=O)Nc2ccccc2C(=O)NCCN)cc(C(C)(C)C)c1	-30.8% (active)
N=C(N)c1ccc(-c2ccc(-c3ccc(-c4cccs4)s3)s2)cc1F	92.7%
Cc1c(Cn2cc(COc3ccc(Br)cc3)nn2)c(C)c(Cn2cc(COc3ccc(Br)cc3)nn2)c(C)c1Cn1cc(COc2ccc(Br)cc2)nn1	92.6%
CCc1ccc(-c2ccc(COc3ccc(CC4SC(=O)NC4=O)cc3)cc2)cc1 (stereo not drawn)	74.5%
Cc1ccc(N)c(O)c1	115%
CCCCN(CCCC)CC(O)c1ccc(OCc2ccccc2)c2ccccc12 (stereo not drawn)	94.6%

— PubChem BioAssay (NCI)
